Bioassay records (PubChem)
The list is not random: actives were taken first. Their share in the collection is about 1.7%.
hERG WT inh – inhibitors of human wildtype KCNH2 potassium channel. U2OS, BacMam KCNH2, thallium flux FluxOr; hits give low values. Q12809. 0.37% of 340,000 active. AID 720551. activity change, % at 1.84 µM;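 active = maximum activity change below -70%; inconclusive = maximum activity change between -70% and -50%; inactive = maximum activity change above -50%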
Target sequence (Q12809 whole entry, looked up): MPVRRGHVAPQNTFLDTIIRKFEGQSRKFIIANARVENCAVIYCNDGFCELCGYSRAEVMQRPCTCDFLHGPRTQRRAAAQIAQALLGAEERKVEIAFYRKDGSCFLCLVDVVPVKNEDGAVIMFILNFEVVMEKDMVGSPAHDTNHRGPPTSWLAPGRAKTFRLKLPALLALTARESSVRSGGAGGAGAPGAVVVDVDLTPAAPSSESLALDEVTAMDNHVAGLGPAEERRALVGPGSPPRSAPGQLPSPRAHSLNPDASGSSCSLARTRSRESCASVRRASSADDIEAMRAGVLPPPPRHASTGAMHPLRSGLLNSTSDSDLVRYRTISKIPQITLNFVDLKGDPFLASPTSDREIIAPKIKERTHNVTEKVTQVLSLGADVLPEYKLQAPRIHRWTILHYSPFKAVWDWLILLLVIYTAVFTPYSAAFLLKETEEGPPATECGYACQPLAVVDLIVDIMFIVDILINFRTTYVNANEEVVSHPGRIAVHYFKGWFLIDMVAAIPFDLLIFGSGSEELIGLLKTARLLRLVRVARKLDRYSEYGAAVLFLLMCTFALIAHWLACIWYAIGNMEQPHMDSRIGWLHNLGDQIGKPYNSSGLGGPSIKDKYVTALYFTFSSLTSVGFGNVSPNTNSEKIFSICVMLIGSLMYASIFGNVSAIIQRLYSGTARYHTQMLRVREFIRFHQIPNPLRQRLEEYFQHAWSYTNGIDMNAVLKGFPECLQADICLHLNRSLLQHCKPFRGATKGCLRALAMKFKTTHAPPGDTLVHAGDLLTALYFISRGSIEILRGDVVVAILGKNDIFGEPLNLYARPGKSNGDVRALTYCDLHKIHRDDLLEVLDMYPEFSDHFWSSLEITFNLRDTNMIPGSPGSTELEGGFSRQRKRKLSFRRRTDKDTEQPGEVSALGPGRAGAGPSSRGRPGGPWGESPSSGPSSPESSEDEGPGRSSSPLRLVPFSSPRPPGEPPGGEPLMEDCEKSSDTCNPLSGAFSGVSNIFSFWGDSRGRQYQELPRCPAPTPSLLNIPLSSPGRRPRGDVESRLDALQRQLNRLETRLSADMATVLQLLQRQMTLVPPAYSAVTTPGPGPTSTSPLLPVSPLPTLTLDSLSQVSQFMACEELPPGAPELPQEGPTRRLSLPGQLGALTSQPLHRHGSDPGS
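U2OS cells were transduced with wild-type KCNH2 virus (2.03 x 10^8 / mL) for 4 h at room temperature, then cultured overnight at 37 C. Thallium flux was read with FluxOr dye. Rate constants were normalized to DMSO controls.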
Coupling enz – coupling enzyme interference in Giardia aldolase counter-screen; AID 2472; coupling enzyme system counterscreen, AmpLite Red fluorescence; activity change, negative = inhibition, % at 58.2 µM, hits read low; 0.67% of 290,000 active; in the data active = activity change below about -30%
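First, compound is pin-transferred into glyceraldehyde-3-phosphate coupling-enzyme reagent at 57.5 uM final and held 10 min at RT. Next, substrate, coupling system and AmpLite Red are added. After 20 min RT, fluorescence (525/598 nm) is read.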
KCNH2 3.1 inh – KCNH2 3.1 (human) potassium channel inhibition | U2OS KCNH2 3.1, thallium flux FluxOr; hits give low values | activity change, % (tested at about 1.8 µM) | 0.95% of 340,000 active | AID 720553;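 active = maximum activity change below -70%; inconclusive = maximum activity change from -70% to -50%; inactive = maximum activity change above -50%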;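 also: thallium influx rate constant from kinetic fluorescence after stimulation buffer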
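We transduce U2OS cells with the mutant 3.1 virus, culture them overnight, load FluxOr with Red40 quencher for 45 min, then add stimulation buffer and read kinetically for 2 min to derive a normalized rate constant.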
Giardia kill – kills Giardia lamblia; activity change, % at 7.66 µM, hits read low; 0.15% of 340,000 active; AID 540267; Giardia lamblia trophozoite viability; in the data active = activity change below about -80%; inconclusive = between about -30% and that limit;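 also: parasites exposed to compound for two days anaerobically before the ATP read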
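ATP-content bioluminescence gauges trophozoite survival. Cells (100/well) receive compound and incubate anaerobically for 48 hrs at 37 deg C; detection reagent follows for 15-30 min at room temperature.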
USP1-UAF1 inh – blocks the human USP1/UAF1 deubiquitinase complex. Potency, µM (highest dose often 57.1 µM), for inactives: at the top dose activity change, negative = inhibition, most hits filed as inhibitors. 0.23% of 390,000 active. O94782. recombinant USP1/UAF1, Ub-Rhodamine cleavage fluorescence; active = well fitted inhibition curve with a large enough effect; inconclusive = small, poorly fitted or top-dose-only effect; inactive = no such curve, though single readings can be large or run the other way; also: potency is read from the fitted curve at half-maximal effect; nearly all actives have a fitted effect of over 60% in size
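Step one: compound is pinned into 1nM USP1/UAF1 in HEPES pH 7.8 buffer with TCEP. Step two: 15 min room-temperature incubation. Step three: Ub-Rho (150nM final) starts cleavage, tracked by fluorescence over six one-minute reads.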
* = called active by the depositor; ? = inconclusive; / = not tested or not shown. % is scaled to controls: 0 for no effect and ±100 for the full control effect.

SMILES | hERG WT inh | Coupling enz | KCNH2 3.1 inh | Giardia kill | USP1-UAF1 inh
CC1(C)CC(=O)C2=C(C1)N(c1cccc(O)c1)C1=C(C2)C(=O)CC(C)(C)C1 | 22.1 | -36.1* | 11.0 | -1.7 | -16.9%
Cc1ccc(N2C(=O)c3cccc4c(N5CCN(C)CC5)ccc(c34)C2=O)c2cccnc12 | 3.8 | 2.8 | 5.0 | 16.9 | 28.2µM*
c1ccc(-c2nc(-c3ccccc3)c(Nc3ccc4ccccc4c3)o2)cc1 | / | 0.5 | / | / | /
CN(C)c1ccc(N/C=C/C(=O)c2ccco2)cc1 | -1.6 | -35.4* | 1.1 | -24.7 | ?
O=C(c1ccc(N2CCCC2=O)cc1)N1CCN(c2cccc(C(F)(F)F)c2)CC1 | 33.5 | / | -14.2 | 13.1 | -8.6%
COc1cc(Cl)cc2c1Sc1ccccc1/C2=C/CCN(C)C | -25.8 | 0.5 | ? | -0.8 | -3.3%
CCn1c(SCC(=O)NCc2ccco2)nnc1-c1ccncc1 | / | 2.5 | / | / | /
Cc1cccc(N2C(=O)N(Cc3cccc(C#N)c3)c3ccccc3S2(=O)=O)c1 | / | / | / | / | -25.1%
O=c1[nH]c(Nc2ccccc2)cc2ccccc12 | -3.1 | -5.6 | -0.4 | -0.8 | 2.51µM*
CC(=O)Nc1ccc(SCC(=O)NC(=O)c2ccc(S(=O)(=O)N(C)C)cc2)cc1 | -94.2* | / | 10.5 | -24.0 | -10.9%
O=C1C=C(c2c(O)ccc3ccccc23)c2ccccc2C1=O | 3.1 | / | 2.1 | -24.4 | 28.2µM*
COc1c(C)cccc1C(=O)Nc1ccc(N2CCOCC2)c(Cl)c1 | 11.1 | -35.0* | 10.0 | -4.2 | -14.3%
CN1CCc2c(n(CC(O)CNCc3ccccc3)c3ccccc23)C1=O (configuration not stated) | 2.5 | -24.3 | -8.5 | -7.6 | ?
CC1CCN(C(=O)CCCC(=O)O)CC1 | 1.5 | -4.5 | -2.4 | -7.5 | -10.5%
Cc1c(NS(=O)(=O)c2ccccc2F)c(=O)n(-c2ccccc2)n1C | -8.5 | / | -1.5 | -1.9 | -5.5%
COc1ccc(NC(=O)CN(C)C(=O)c2ccc(C)c(S(=O)(=O)N3CCCCC3)c2)cc1 | 15.7 | / | -14.7 | -16.4 | -20.1%
CN(C)c1ccc(N=Cc2ccco2)cc1 | -10.6 | -42.1* | 2.0 | 10.8 | ?
CC1CCCN(C2=C(NS(=O)(=O)c3ccc(Cl)cc3)C(=O)c3ccccc3C2=O)C1 (configuration not stated) | 6.9 | -40.0* | -5.2 | 26.3 | ?
O=[N+]([O-])c1ccc(CN2CCC(Cc3ccccc3)CC2)cc1 | 3.2 | -0.3 | ? | 3.3 | -13.8%
O=C1NC[C@H](Cc2ccccc2)N(CC2CCN(CCCC3CCCC3)CC2)C1=O | -130.2* | / | -80.1* | 7.6 | -2.2%
Cc1ccc(N=Cc2cc3c(cc2[N+](=O)[O-])OCO3)cc1[N+](=O)[O-] | -1.0 | / | -17.1 | -18.6 | -10.4%
COc1cccc([C@@H]2Oc3ccc(OC)cc3C[C@H]2OC(=O)NS(=O)(=O)c2ccc(C)cc2)c1 | / | -1.7 | / | / | /
S=C(Nc1ccc(Cl)cc1)Nc1cccc2cnccc12 | -3.4 | -47.6* | -0.2 | 12.2 | ?
CCOC(=O)/C(=C/c1ccc(N2CCC(c3ccccc3)=N2)cc1)C(C)=O | -28.9 | -1.0 | -26.6 | 1.5 | 4.47µM*
Cc1cc2n(n1)C(c1sccc1C)Nc1ccccc1-2 (configuration not stated) | -6.1 | -0.4 | 1.5 | -10.1 | -5.7%
SMILES | hERG WT inh | Coupling enz | KCNH2 3.1 inh | Giardia kill | USP1-UAF1 inh
COc1ccc(C2Nc3ccccc3-c3nnc(SC)nc3O2)cc1C (configuration not stated) | / | / | / | / | 5.4%
COc1ccccc1C1C([N+](=O)[O-])=CC([N+](=O)[O-])=CN1C (configuration not stated) | 5.4 | -5.8 | -8.4 | -82.7* | -26.4%
COc1ccc(NC(=S)N2CCC(C(=O)c3ccc(Cl)cc3)CC2)cc1 | -37.0 | / | 15.7 | -3.7 | -19.1%
CC(C)C[C@H](NC(=O)[C@H](CCCCN)NC(=O)[C@H](CCCNC(=N)N)NC(=O)[C@H](C)NC(=O)[C@H](CO)NC(=O)[C@H](CCCCN)NC(=O)[C@H](CCCNC(=N)N)NC(=O)[C@H](C)NC(=O)CNC(=O)[C@@H](NC(=O)[C@H](Cc1ccccc1)NC(=O)CNC(=O)CNC(=O)[C@@H](N)Cc1ccccc1)[C@@H](C)O)C(=O)N[C@@H](C)C(=O)N[C@@H](CC(N)=O)C(=O)N[C@@H](CCC(N)=O)C(=O)O | / | -2.9 | / | / | /
CCCN1CCC(=O)N([C@H](CSc2ccc(OC)cc2)c2ccccc2)CC1 | -39.5 | 1.6 | -92.6* | 10.4 | -13.6%
Cc1ccc(/C=C/C(=O)NCCCN2CCN(CCCNC(=O)/C=C/c3ccc(C)cc3)CC2)cc1 | -119.1* | 4.0 | -121.8* | -17.3 | 1.7%
O=c1[nH]ncc(N2CCCCC2)c1Cl | -1.2 | 2.2 | -1.5 | 2.5 | -18.3%
C=CCOc1ccccc1CN1CCC(CO)(CCOc2ccccc2)CC1 | ? | 2.8 | -80.5* | -6.5 | -18.8%
COc1ccc(CCNC(=S)NNC(=O)c2c(Br)c(C)nn2C)cc1OC | 7.1 | / | -74.6* | 8.6 | 2.1%
Cc1c(CCC(=O)NCCCn2ccnc2)c(=O)oc2c(C)c3oc4c(c3cc12)CCCC4 | -150.1* | -3.8 | -159.1* | 11.5 | -16.0%
CCOc1ccc(/C=C2\SC(=S)N(CC(=O)N(CCO)C(C)(C)C)C2=O)cc1 | 9.8 | -1.0 | 6.4 | -6.5 | -18.4%
COc1ccc(C=C2c3ccccc3C(=O)c3ccccc32)cc1O | / | 0.0 | / | / | /
COc1cc(S(=O)(=O)Nc2ccc(C)cc2)ccc1N=Cc1c(C)c(C#N)c(=O)n(C)c1O | 3.8 | -4.7 | 10.1 | 23.9 | ?
COC(=O)[C@@]12CCCCN1[C@H](c1ccc(-c3cccc(Cl)c3)c(OC)c1)[C@@H]1C(=O)N(C)C(=O)[C@@H]12 | 4.0 | / | -11.7 | 16.2 | ?
CC(NC(=O)C12CC3CC(CC(C3)C1)C2)C(=O)N/N=C/C1=C(N2CCOCC2)C(=C\c2cccc([N+](=O)[O-])c2)/CC1 (configuration not stated) | -11.1 | -1.2 | -6.8 | -6.3 | -1.6%
O=C(Nc1cccc(S(=O)(=O)N2CCCCC2)c1)C1CCC1 | 88.2 | / | -91.7* | 0.1 | -15.8%
CCn1c2ccccc2c2cc(NC(=O)COC(=O)c3cccc(S(=O)(=O)NC)c3)ccc21 | -0.7 | 0.0 | 2.1 | 4.1 | -22.9%
COc1ccc(C(=O)Nc2oc(-c3ccccc3)c(-c3ccccc3)c2C#N)cc1 | 0.0 | 5.2 | -70.3* | 19.6 | -5.7%
CCOC(=O)N1CCC(=NNc2ncc(C(F)(F)F)cc2Cl)CC1 | -4.1 | -0.1 | 6.1 | 5.9 | -1.7%
CN1CCN(C(=O)c2cnn(-c3ccccc3)c2NC(=O)c2ccc(Br)cc2)CC1 | -79.5* | / | -75.8* | 9.3 | -3.5%
CN1C(=O)/C(=C/c2ccc3c(c2)OCO3)N=C1c1ccccc1 | -2.4 | 0.7 | -122.6* | -10.6 | -16.8%
C=CCC[C@@H](Cc1ccc(F)cc1)C(=O)OC[C@@H](NC(=O)[C@@H](CC=C)CC(=O)N[C@@H](CO)Cc1ccccc1)C(C)(C)C | / | / | / | 1.1 | -20.2%
Cc1nnc2sc(-c3ccncc3)nn12 | 3.0 | -5.4 | 5.6 | -1.1 | -2.9%
Nc1ccc2cn[nH]c2c1 | 18.0 | -32.2* | 19.0 | -15.6 | -25.8%
COC(=O)c1ccc(-c2ccc(C(c3c(C)[nH][nH]c3=O)c3c(C)[nH][nH]c3=O)o2)cc1 | -9.5 | -44.5* | 14.3 | -5.8 | 28.2µM*
CN(C(=O)COC(=O)CCc1c[nH]c2ccccc12)C(c1ccccc1)c1ccccc1 | -5.5 | -3.0 | -80.5* | 28.6 | -8.4%
O=C1C(Cl)=C(N2CCCCC2)C(=O)C(Cl)=C1c1cnc(N2CCCCC2)s1 | -3.7 | -46.3* | 24.7 | 19.2 | -20.9%
